# Measured values as given in ChEMBL document CHEMBL4513216, “Probing the Open Global Health Chemical Diversity Library for Multistage-Active Starting Points for Next-Generation Antimalarials” (ACS Infect Dis, 2020).
# The whole screen tested about 69,000 compounds, of which about 8,600 (12%) showed an effect of 50% or more. The entries come from a sample that favours strong results as a whole.
# System: Plasmodium berghei
# Assay: Screen against P. berghei liver stage (PbLuc), transformed with Luciferase, at 10uM
# Assay type: functional, HepG2
# Conditions: tested at 10 uM
row,SMILES,INHIBITION [%]
1,O=C(c1coc(COc2cccc(F)c2)n1)N1CC[C@H](O)[C@@H](O)C1,6.8
2,COc1ncc(C(=O)NCc2ccc(Br)cc2)cn1,59.8
3,CCOC[C@]12COC[C@H]1CN(Cc1ccc(F)c(F)c1)C2,10.4
4,CS(=O)(=O)Cc1noc(CN(Cc2ccco2)c2ccccc2)n1,54.4
5,Cc1ccccc1OCCN(C)C(=O)NC(C)c1nncn1C (configuration not stated),35.9
6,Cc1noc(C)c1CN1CCN(c2ccnc(-c3ccccc3)n2)CC1,62.5
7,Cn1cnnc1C1CCCN(C(=O)NCc2ccccn2)C1 (configuration not stated),1.75
8,Cc1cc(C)n(CC2CCN(CC(O)CN3CCOCC3)CC2)n1 (configuration not stated),-5.22
9,CN(Cc1ccn[nH]1)Cc1c[nH]nc1-c1ccc(F)cc1,77.2
10,CC(=O)NCCNc1nccc(CCC(F)(F)F)n1,-41.8
11,CC(C)NC(=O)C1CCC2(CCN(c3ncccn3)CC2)CO1 (configuration not stated),15.7
12,CC1c2ncc(CN3CCN(C)CC3)n2CCN1Cc1ccsc1 (configuration not stated),27.3
13,COC(=O)[C@H]1C[C@@H](O)CCN1S(=O)(=O)c1cc(C)c(Cl)cc1C,60.2
14,COc1cccc(-c2ccnc(C3CCNCC3)c2)c1,-23.8
15,COc1cccc(C(=O)N2CCOCC2CN(C)C)c1OC (configuration not stated),7.44
16,COc1ccnc(N2CCN(C(=O)Cc3ccn(C(C)C)n3)CC2)n1,-47.6
17,CNC(=O)[C@@H]1[C@H]2CNCCN2C[C@H]1c1ccccc1,11.6
18,CN1CCC2(CC1)CN(CC1CC1)CC21CCNC1=O (configuration not stated),22.3
19,O=C(Cn1cccn1)N1CCC(c2nnc(-c3ccsc3)o2)CC1,23.55
20,CCN1CCCC12CCN(C(=O)c1ccsc1)CC2,36.9
21,Cc1cccc(CN2CCCC3(CCN(CC4CCCO4)CC3)C2)n1 (configuration not stated),53
22,Cc1noc(C)c1C(=O)N(C)C(C)c1ccncc1 (configuration not stated),17.5

row,SMILES,INHIBITION [%]
1,CCc1nccn1C1CCCN(C(=O)c2cncn2-c2ccccc2)C1 (configuration not stated),32.45
2,Cc1nnc(N2CC[C@H]3C[C@H](C(=O)N(C)C)O[C@@H]3C2)s1,88.2
3,NC(=O)c1ccc(-n2ccnc2C2CC2)cc1N1CCCC1,36.3
4,CC(NC(=O)CCn1c(=O)oc2ccccc21)c1ccccn1 (configuration not stated),8.65
5,CCc1nc(CN2CCN(C(=O)c3cnccn3)CC2)cs1,9.94
6,O=S(=O)(CCCS(=O)(=O)c1ccc2c(c1)OCCCO2)c1ccccc1,-46.8
7,CC1(C(=O)N2CCOCC2)CN(Cc2ncc[nH]2)CCO1 (configuration not stated),27.8
8,CCc1nc(CN(CC(N)=O)C(C)C)cs1,22.5
9,CS(=O)(=O)N[C@@H]1CCO[C@]2(CCN(CC3CCOCC3)C2)C1,-33.9
10,CCN(CC)C(=O)[C@@H]1C[C@@H](NC(=O)c2ccoc2)CN1C,6.88
11,CCOC(=O)[C@@H]1[C@@H](c2ccccc2)CN2CCN(C(=O)N(C)C)C[C@H]12,32.1
12,CCCc1cc(C(=O)N2CC(c3ccncc3)C2)ccn1,8.64
13,Cc1c(C(=O)NS(=O)(=O)c2ccsc2)cnn1CC(C)C,53.8
14,COc1ncnc2c1CCN(C(=O)NCc1cccnc1)CC2,-18.2
15,CC(C)NC(=O)N1CCc2onc(C(=O)NCCN(C)C)c2C1,95.7
16,COc1ccc(OC2CCN(C(=O)c3ccc(C)[nH]c3=O)CC2)cc1,29.85
17,CCCc1nc(C)cc(N2CCC3(CCC(=O)N(CC(N)=O)C3)CC2)n1,-42.1
18,O=S(=O)(NCC1OCCc2cn(Cc3ccccn3)nc21)C1CC1 (configuration not stated),10.7
19,COc1ccccc1CN1CC(O)CN(S(=O)(=O)C(C)C)CC1=O (configuration not stated),28.3
20,Nc1c(N2CCOCC2)ncnc1N1CCOCC1,50
21,O=C1CO[C@@H]2CN(Cc3cccs3)C[C@H]2N1CC1CC1,24.5
22,O=S(=O)(c1cccs1)N1CCCn2cnc(CO)c2C1,26.3

row,SMILES,INHIBITION [%]
1,c1ccc2oc(CN3CCCC(Cn4cncn4)C3)nc2c1 (configuration not stated),16.34
2,Cc1cc(F)ccc1N1CCCC(NC(=O)CCc2ccncc2)C1 (configuration not stated),29
3,Cc1cnc(CN(C)C2CCN(CCCc3ccccc3)C2)o1 (configuration not stated),-9.37
4,CN(C)CCO[C@H]1CN(Cc2ccc3c(c2)OCO3)[C@@H]2COC[C@H]12,33
5,CCc1cnccc1C(=O)Nc1ccc(C(N)=O)nc1,25.1
6,Cc1ccc(C(NCC(=O)N2CCNC(=O)C2)C(F)(F)F)cc1 (configuration not stated),18.3
7,CN1CCCC2(CC1)CCN(C(=O)CCc1ccccc1F)CC2,80
8,CN(Cc1ncc[nH]1)CC(c1cccs1)N1CCOCC1 (configuration not stated),12.8
9,CCc1nc(C2CCCN2Cc2cnc(C)cn2)no1 (configuration not stated),-4.94
10,NC(=O)CC1CCCN(c2cncc(SCc3ccccc3)n2)C1 (configuration not stated),-13.7
11,Cc1ccc(NC(=O)CNC(C)CN2CCCCC2)c(F)c1 (configuration not stated),63.8
12,Cc1noc(C)c1C(=O)N(C)C(C)c1ccc(S(C)(=O)=O)cc1 (configuration not stated),10.7
13,Cc1cc(S(=O)(=O)NCC(O)c2sccc2C)ccc1F (configuration not stated),13.9
14,O[C@@H]1CN(Cc2cccnc2)C[C@H]1Oc1ccccc1,26.8
15,COCCN1C[C@@H]2CN(Cc3cccc(F)c3)CCC[C@]2(C(=O)O)C1,-1.64
16,COCCNC(=O)CN1CCC(N2CCN(C)C2=O)CC1,48.2
17,N#Cc1c(Cl)nsc1NCc1cccnc1OCC(F)(F)F,88.5
18,O=c1[nH]c(N2CCCCC2)nc2c1CCN(Cc1cccnc1)C2,8.72
19,CN(Cc1cccnc1)C[C@H]1OC[C@@H]2CCN(C(=O)C3CC3)C[C@@H]21,54.8
20,CS(=O)(=O)CCCSc1n[nH]c(-c2ccc3c(c2)CCC3)n1,-18.8
21,Cc1nnc(NC(=O)C2CSCN2C(=O)C2CCCC2)s1 (configuration not stated),25.4
22,Cc1nnc(N2CC[C@H]3C[C@@H](C(=O)NC4CCCC4)O[C@H]3C2)s1,61.4

row,SMILES,INHIBITION [%]
1,Cc1ccc2c(c1)c(CNC(C)Cn1nc(C)cc1C)nn2C (configuration not stated),10.9
2,CCn1nc(C)c2nc(C(C)C)nc(N3CCCC3)c21,15.4
3,O=C(Cn1ccc2ccc(F)cc21)NC[C@@H]1CCCN2CCCC[C@H]12,58.3
4,Cn1c(C(N)=O)cc2c1CN(C(=O)C1CC(=O)N(C(C)(C)C)C1)CC2 (configuration not stated),48
5,CS(=O)(=O)CCNC(=O)c1cc2ccccc2nc1N1CCCC1,-1.37
6,Cc1csc(CNC(=O)NCC2(c3ccc4c(c3)OCO4)CC2)n1,2.29
7,CC(C)Cn1ccc2c(NC(=O)c3n[nH]c4c3CCC4)cccc21,90.8
8,CN(CCN1CCCC1)c1nccc(N2CCN[C@H]3CS(=O)(=O)C[C@H]32)n1,45.3
9,CN1C(=O)CO[C@H]2CCN(C(=O)Cc3ccc4c(c3)CCCC4)CC[C@@H]21,10.65
10,N#Cc1cccc(CN(CCO)Cc2ccsc2)c1,33.4
11,Cc1noc(C)c1-c1cncc(C2CCCN2Cc2cncnc2)n1 (configuration not stated),22.2
12,CCc1cnc(N2CC[C@@H]3CN(C(C)=O)CCO[C@@H]3C2)nc1,45.8
13,Cc1ccccc1CCNC(=O)C1CC(=O)N(CC(F)(F)F)C1 (configuration not stated),55.5
14,O=c1c(NCCc2ccc(O)cc2)c(NCc2ccco2)c1=O,45.7
15,Cn1nccc1C(=O)N1CCCC1c1[nH]ncc1C(N)=O (configuration not stated),-31
16,CCN(Cc1cccc(C)c1)Cn1nc(C)c2c(C)onc2c1=O,49.8
17,Cc1nn(C)c(C)c1OCC(=O)NCc1cccc(CO)c1,-8.92
18,Cc1csc(C(C#N)C(=O)Nc2ccccc2)n1 (configuration not stated),8.08
19,Cc1cc(S(=O)(=O)NCC[S+](C)[O-])c(F)cc1F (configuration not stated),37.6
20,CN(Cc1ccncc1)C1COC2(CCN(Cc3cccs3)CC2)C1 (configuration not stated),4.57
21,COc1ccccc1N1CCN(C(=O)c2ccoc2)CC1,-17.4
22,CC(=O)N1CCC(Cc2cnc(C(=O)N3CCCC3)cn2)C1 (configuration not stated),7.52

row,SMILES,INHIBITION [%]
1,Cc1nnc(SCC(=O)Nc2csc3nc(=O)c(C)nn23)s1,36.3
2,O=C1CC2(CCN(C(=O)c3ccncc3)CC2)Oc2c(Cl)cc(Cl)cc21,-29
3,Cc1csc(C(C)(C)NCC(=O)N(C)Cc2ccc(C)o2)n1,11.3
4,O=C(N[C@@H]1CC[C@@H](N2CCCC2)[C@@H]1O)c1cc2cccc(F)c2[nH]1,-0.232
5,CCCNC(=O)c1ccc(S(=O)(=O)NCC2(O)CCCNC2)cc1 (configuration not stated),43.4
6,Cn1ccnc1SCC(=O)NCc1ccc2c(c1)CCC(=O)N2,34.2
7,CC(C)C[C@@H](CO)n1cc(-c2cncnc2)nn1,28.4
8,CC(C)N(CC(N)=O)Cc1csc(-c2ncccn2)n1,-16.8
9,CSCC[C@@H](CO)NC(=O)c1ccc2nc(NS(C)(=O)=O)sc2c1,46.7
10,CO[C@H]1CN(Cc2ccccc2F)[C@@H]2CCCO[C@H]12,68.8
11,CCn1nc(C)c(C(C)Nc2cc(C3CCNCC3)nc(C)n2)c1C (configuration not stated),-46.8
12,COc1ncc(C2(O)CCN(Cc3ccccc3O)CC2)c(OC)n1,65.5
13,O=C1CCC(c2nc(C3CCN(C(=O)Cc4cccs4)CC3)no2)N1 (configuration not stated),-31.1
14,CCN(CC)C(=O)NCCc1ccn(-c2ccccc2)n1,7.67
15,CN1CC(=O)N(c2ccsc2)CC12CCN(C(=O)CC1CCCC1)C2 (configuration not stated),21.8
16,Cc1cnn(CC2CCCN2C(=O)c2ccccc2-n2cnnn2)c1 (configuration not stated),-33.9
17,O=C(CSc1nncs1)N1CCN(Cc2ccc(Cl)cc2)CC1,87.2
18,O=C(O)c1ccc(CC2CCN(S(=O)(=O)N3CCOCC3)C2)cc1 (configuration not stated),32.5
19,CSc1ncc(CN2C[C@@H]3CC[C@H]2CN(C2CCOCC2)C3)cn1,9.91
